A short description of assay [1]: resazurin metabolic signal in HepG2 cells – cell-based, resazurin fluorescence, 24 h, PK04 Diversity Set, profiling panel (AID 1172). Also: test concentration not given here. The following applies: HepG2 viability, higher = more signal. (Resazurin is reduced to fluorescent resorufin, in cell work by metabolically active cells.)
Assay [2] is described as follows: budding yeast growth changes without added modifier – OD600, strain BY4716, 24 h, basal condition, primary screen (AID 1173). The following applies: S. cerevisiae BY4716 growth, OD600, 24 h; higher = more signal, called active from +8 up or from −8 down.
Assay [3] in a line: viability profiling in MM1S myeloma cells – cell-based, resazurin fluorescence, basal, 24 h, PK04 Diversity Set, profiling panel (AID 1174). Also: test concentration not given here. The note with it: higher = more signal, called active from +8 up or from −8 down.
The target in assay [4] is Dihydroorotate dehydrogenase (quinone), mitochondrial (Plasmodium falciparum (isolate 3D7)) (UniProt Q08210). Kind of assay: inhibition of P. falciparum DHODH – biochemical, C-terminal His tag, absorbance 600 nm, primary screen (AID 1175).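 Also: recombinant parasite enzyme with a five histidine tag at its C terminus; test concentration not given here.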 The note with it: PfDHODH enzyme, DCIP absorbance 600 nm; higher = more signal, called active from +8 up or from −8 down.
A short description of assay [5]: inhibition of PAO1 biofilm formation – strain PAO1, LB-PBS medium, absorbance 600 nm, primary screen (AID 1176). Also: test concentration not given here. The following applies: P. aeruginosa PAO1 growth/biofilm, A600, 12 h; higher = more signal.
The nature of assay [6]: growth modulation of vineyard yeast isolate – strain RM11-1a, OD600, basal, 24 h, primary screen (AID 1177).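 Also: cultures grown under basal conditions with no added stressor; test concentration not given here.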 The following applies: S. cerevisiae RM11-1a growth, OD600, 24 h; higher = more signal, called active from +8 up or from −8 down.
Assay [7] can be described thus: growth of efflux-deficient E. coli DRC39 – strain DRC39, OD650, 24 h, E. coli filamentation inducers, primary screen (AID 1178).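 Also: growth measured as culture turbidity by optical density at 650 nm; test concentration not given here.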 The note with it: E. coli DRC39 acrAB, higher = more signal, called active from +8 up or from −8 down.
The nature of assay [8]: growth of efflux-deficient E. coli DRC39 – strain DRC39, OD650, 48 h, E. coli filamentation inducers, primary screen (AID 1179).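 Also: screen aims at cell division blockers that make cells filament.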 The note with it: E. coli DRC39 delta-acrAB growth, higher = more signal, called active from +8 up or from −8 down.
Assay [9] can be described thus: viability profiling in RPMI8226 myeloma cells – cell-based, resazurin fluorescence, basal, 24 h, PK04 Diversity Set, profiling panel (AID 1180).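 Also: RPMI8826 multiple myeloma cell line at 5000 cells per well; test concentration not given here.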 The note with it: higher = more signal.
Assay [10] concerns the target E3 ubiquitin-protein ligase XIAP (Homo sapiens) (UniProt P98170). Kind of assay: small molecules binding XIAP protein – biophysical, small-molecule microarray, fluorescence 635 nm, primary screen (AID 1181).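 Also: score merges 667 nm emission and signal to noise over triplicate slides.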 The note with it: higher = more signal.

Activity calls are given as the source filed them. Unless noted, no rule for the calls is given here.

Chain of Dihydroorotate dehydrogenase (quinone), mitochondrial (Plasmodium falciparum (isolate 3D7)) (Q08210 whole entry, looked up): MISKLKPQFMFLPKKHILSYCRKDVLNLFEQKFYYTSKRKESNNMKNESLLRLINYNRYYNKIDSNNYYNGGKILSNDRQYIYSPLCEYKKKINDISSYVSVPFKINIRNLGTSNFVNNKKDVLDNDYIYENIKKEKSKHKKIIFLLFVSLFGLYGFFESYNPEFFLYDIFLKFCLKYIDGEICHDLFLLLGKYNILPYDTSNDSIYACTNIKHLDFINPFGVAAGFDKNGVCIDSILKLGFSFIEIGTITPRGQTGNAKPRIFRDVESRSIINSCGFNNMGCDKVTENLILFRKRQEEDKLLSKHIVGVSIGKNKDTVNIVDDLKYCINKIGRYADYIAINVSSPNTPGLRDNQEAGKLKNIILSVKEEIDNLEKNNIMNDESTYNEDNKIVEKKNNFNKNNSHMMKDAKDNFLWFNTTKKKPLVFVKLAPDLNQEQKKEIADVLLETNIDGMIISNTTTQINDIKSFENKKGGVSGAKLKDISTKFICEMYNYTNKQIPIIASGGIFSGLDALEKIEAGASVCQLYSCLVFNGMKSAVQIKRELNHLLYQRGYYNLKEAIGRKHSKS
Chain of E3 ubiquitin-protein ligase XIAP (Homo sapiens) (P98170 whole entry, looked up): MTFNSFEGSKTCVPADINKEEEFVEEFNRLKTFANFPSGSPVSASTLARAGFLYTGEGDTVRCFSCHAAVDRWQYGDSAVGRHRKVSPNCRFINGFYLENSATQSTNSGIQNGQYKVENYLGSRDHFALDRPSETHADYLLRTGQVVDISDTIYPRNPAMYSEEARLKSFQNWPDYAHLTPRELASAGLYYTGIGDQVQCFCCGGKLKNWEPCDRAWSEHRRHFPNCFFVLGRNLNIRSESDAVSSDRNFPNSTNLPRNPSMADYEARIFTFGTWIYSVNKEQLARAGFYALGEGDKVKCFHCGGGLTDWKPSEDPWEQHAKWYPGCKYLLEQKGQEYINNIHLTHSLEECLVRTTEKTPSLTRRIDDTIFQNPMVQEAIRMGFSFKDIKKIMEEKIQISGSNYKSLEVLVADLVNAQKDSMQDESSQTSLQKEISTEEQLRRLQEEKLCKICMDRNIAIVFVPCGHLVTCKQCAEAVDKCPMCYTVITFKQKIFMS

In the case of `C#CCN(C/C=C/c1ccccc1)[C@H](CO[Si](C)(C)C(C)(C)C)c1ccccc1`, the z-score in assay [1] is -0.355; in assay [2] it was 0.571 (inactive); in assay [3], -0.668 (inactive); in assay [5], 0.167 (inactive); in [6], 0.244 (inactive); in [7] it was -1.38 (inactive). Moreover, the values for the z-score in [8] and in [9] were -1.59 (inactive) and -0.764, respectively. The composite z-score in assay [4] is -0.26 (inactive); in assay [10], -0.295.

On to `COC(=O)C(CC#Cc1ccc2c(c1)[C@]1(C(=O)N2)[C@H](c2ccc(O)cc2)N2[C@H](c3ccccc3)[C@H](c3ccccc3)OC(=O)[C@H]2[C@@H]1C(=O)N1CCc2cc(OC)c(OC)cc2C1)C(=O)OC`, for which the z-score in [1] is 0.445; in assay [2], 0.954 (inactive); in [3] it was -0.938 (inactive); in assay [5] it was 0.573 (inactive); in [6], 1.58 (inactive); in assay [7], -0.158 (inactive). Further, the z-score was -0.627 (inactive) in assay [8] and -4.12 in [9]. Further, the composite z-score in assay [4] was -11.2 (active); in assay [10], -0.117.

Regarding `COc1cc2c(cc1O)C(c1ccc(CN3CCCC3)cc1)N(Cc1ccc([N+](=O)[O-])o1)CC2` (stereo not given), the z-score in assay [1] was -0.274; in assay [2], -0.547 (inactive); in assay [3] it was -0.727 (inactive); in [5] it was 0.0898 (inactive); in assay [6] it was 0.0464 (inactive); in assay [7] it was -0.79 (inactive). In addition, the z-score was -0.259 (inactive) in [8] and -0.437 in [9]. The composite z-score in [4] is -0.412 (inactive); in [10], 0.0537.

As to `COC(=O)C1=CC(CCCO)=CC(c2ccc(CN3CCCC3)cc2)N(Cc2sc3ccccc3c2Cl)C=C1C(=O)OC` (stereo not given), the z-score is 0.666 in assay [1]; -2.54 (inactive) in assay [2]; 0.691 (inactive) in [3]; 0.186 (inactive) in [5]; -1.62 (inactive) in assay [6]; 0.735 (inactive) in [7]. The z-score was 1.29 (inactive) in assay [8] and 0.85 in assay [9]. For the same compound, the composite z-score in assay [4] is -1.63 (inactive); in assay [10], -0.0084.

Consider `COc1ccc([Si](C)(C)[C@H]2[C@H](CCO)O[C@@]3(C(=O)N(Cc4ccccc4)c4ccc(N(C=O)c5ccccc5)cc43)[C@@H]2C)cc1`, for which the z-score in [1] was 0.0056; in assay [2] it was 1.53 (inactive); in assay [3] it was -2.24 (inactive); in assay [5], 2.58 (inactive); in assay [6] it was 5.16 (inactive); in [7] it was 1.28 (inactive). Further, the z-score in [8] is 0.733 (inactive); in assay [9], -1.28. Moreover, the composite z-score in assay [4] is -0.363 (inactive); in assay [10], -0.0668.

For `CC(C)C[C@H]1NC(=O)[C@@]23C(=O)N[C@@H](Cc4ccccc4)C2[C@H](C)[C@@]2(C)O[C@H]2C3/C=C/C/C=C\CNC(=O)[C@@H]2CCCN2C1=O` (stereo not given in full), the z-score in [1] is -0.706; in [2], -1.43 (inactive); in [3], -0.0195 (inactive); in assay [5], 0.352 (inactive); in assay [6] it was -0.162 (inactive); in [7] it was -0.467 (inactive). Further, the z-score in [8] was -0.0699 (inactive); in [9] it was 0.476. The composite z-score is -0.742 (inactive) in [4] and 0.155 in assay [10].

Turning to `COCC(=C=CC[C@@H](O)c1cccc(OCCO)c1)C[C@@H](O)COCc1ccccc1`, the z-score in assay [1] is 0.744; in assay [2], -0.353 (inactive); in [3] it was 0.629 (inactive); in assay [5] it was 0.13 (inactive); in assay [6], -2.24 (inactive); in assay [7], 0.481 (inactive). In addition, the z-score was 0.392 (inactive) in [8] and 0.629 in [9]. The composite z-score in assay [4] is -2.13 (inactive); in [10], 1.16.

As for `CCC(CC)C(O)C1C=CC2C(=O)N(C)C(=O)C2N1N1CCCCC1` (stereo not given), the z-score in assay [1] was -0.735; in assay [2], -0.0172 (inactive); in assay [3] it was -1.21 (inactive); in [5], 0.571 (inactive); in assay [6], -0.266 (inactive); in assay [7], -0.652 (inactive). Also, the z-score was -0.686 (inactive) in assay [8] and -1.12 in [9]. For the same compound, the composite z-score was -1.17 (inactive) in [4] and 0.167 in [10].

With `CCOC(=O)C1=CC[C@@H](c2ccccc2)N(S(=O)(=O)C[Si](C)(C)C)[C@H]1c1ccccc1`, the z-score in assay [1] was 0.128; in [2] it was 0.945 (inactive); in assay [3] it was -0.013 (inactive); in [5] it was 0.257 (inactive); in assay [6], -0.42 (inactive); in assay [7] it was -0.618 (inactive). The z-score was -1.59 (inactive) in assay [8] and 0.343 in assay [9]. The composite z-score is 0.407 (inactive) in assay [4] and -0.125 in assay [10].

Regarding `CC(=O)NCCCC[C@@H]1NC(=O)[C@H]2C[C@@H](C(=O)NCCCCCC[N+](C)(C)C)[C@@H](c3ccc(O)cc3)N2C1=O`, the z-score is 0.387 in assay [1]; -0.0177 (inactive) in [2]; 0.319 (inactive) in assay [3]; 0.519 (inactive) in assay [5]; -0.533 (inactive) in assay [6]; -0.04 (inactive) in assay [7]. Also, the z-score in [8] was -0.63 (inactive); in assay [9], -0.0771. For the same compound, the composite z-score in assay [4] was -1.03 (inactive); in [10] it was -0.0062.

With `O=C1C2C=CC(C(O)c3ccc([N+](=O)[O-])cc3)N(Nc3ccccc3)C2C(=O)N1c1ccccc1` (stereo not given), the z-score in assay [1] was -0.849; in assay [2], -2.61 (inactive); in assay [3], -0.952 (inactive); in assay [5], 0.791 (inactive); in assay [6], -0.453 (inactive); in [7] it was -0.46 (inactive). Further, the results for the z-score in assay [8] and in [9] were -0.253 (inactive) and -1.81, respectively. In addition, the composite z-score in assay [4] was -1.03 (inactive); in assay [10], -0.0085.

For `Cc1ccc(S[C@]2(C(=O)NCC(F)(F)F)CC(=O)N(C3CCCCC3)[C@@H]2c2ccc(CO)cc2)cc1`, the z-score is -0.473 in [1]; -0.0396 (inactive) in [2]; 0.273 (inactive) in assay [3]; 0.0309 (inactive) in [5]; 0.309 (inactive) in [6]; 0.457 (inactive) in [7]. Besides, the results for the z-score in assay [8] and in [9] were 1.01 (inactive) and 0.149, respectively. Besides, the composite z-score was -1.41 (inactive) in assay [4] and -0.155 in assay [10].

As to `C=CCC(OC(C)=O)[C@@H]1[C@@H](N(Cc2ccc(-c3cccc(C(F)(F)F)c3)o2)C(=O)c2cccc3ccccc23)c2cc(OCCCO)ccc2N1C(=O)c1ccc2ccccc2c1` (stereo not given in full), the z-score in [1] was -0.0598; in assay [2], -0.988 (inactive); in [3], -0.416 (inactive); in assay [5], -0.464 (inactive); in assay [6], 0.204 (inactive); in assay [7], 0.807 (inactive). The values for the z-score in assay [8] and in assay [9] were 0.489 (inactive) and -0.311, respectively. Further, the composite z-score was -0.0361 (inactive) in assay [4] and -0.04 in assay [10].

The record behind these values is PubChem BioAssay.
